# Test results as given in PubChem BioAssay (NCATS).
# Several values for one entry are separate records, joined by “and”; a condition that tells them apart may be missing. Equal entries are not always repeated. Records with an inconclusive call do not appear. Where a call stands in place of a potency, no number is given. Activity calls are given as the source filed them. Unless noted, calls follow the shape of the dose curve; as a rule, active = well fitted curve in the direction sought with a large enough effect; inconclusive = small, poorly fitted or top-dose-only effect, or another doubt; inactive = no such curve, though single readings can be large; an effect the other way counts as inactive or inconclusive.
# Columns and labels:
# [1] = Primary qHTS for inhibitors of nuclear receptor binding SET domain protein 2 (NSD2) in an RCH-ACV wild type WT cells (2C) (AID 1645877); conditions: RCH-ACV NSD2 WT (2C) viability, CellTiter-Glo, 72 h; series mostly up to 44.9 µM; also: nearly all actives have a fitted effect of over 70% in size; also: potency is read from the fitted curve at half-maximal effect
# [2] = target: Glutathione peroxidase 1 (Homo sapiens) (UniProt P07203); assay: Primary qHTS Assay for Inhibitors of Recombinant Selenoprotein Glutathione Peroxidase 1 (GPX1) (AID 1845191); conditions: recombinant GPX1, GR-coupled NADPH fluorescence, 15 min; series mostly up to 48.8 µM; also: nearly all actives have a fitted effect of over 65% in size; also: potency is read from the fitted curve at half-maximal effect
# How it was run: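 GPX1 10 nM, GR 100 nM, GSH 1 mM, NADPH 0.5 mM, CHP 0.5 mM (final). 30-min cpd preincubation, RT. Ex340/Em450 read t=0, t=15 min.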
# [3] = target: Phospholipid hydroperoxide glutathione peroxidase GPX4 (Homo sapiens) (UniProt P36969); assay: Primary qHTS Assay for Inhibitors of Recombinant Selenoprotein Glutathione Peroxidase 4 (GPX4) (AID 1845192); conditions: recombinant GPX4, GR-coupled NADPH fluorescence, 15 min; series mostly up to 50 µM; also: nearly all actives have a fitted effect of over 65% in size; also: potency is read from the fitted curve at half-maximal effect
# How it was run: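 qHTS, GR-coupled: GPX4 200 nM + cpd 30 min RT → GSH 1 mM, NADPH 0.5 mM, GR 100 nM → CHP 0.5 mM start; fluor 340/450 at t0 and t15 min; no-enzyme wells as control.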
# [4] = qHTS drug screen for cell cycle checkpoint inhibitors in PARPi-resistant BRCA-mutant ovarian cancer cell lines. (AID 1963452; calls by dose curve); conditions: PEO1/OlaR viability, CellTiter-Glo luminescence, 96 h, stronger effect = lower value
# How it was run: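 PEO1, PEO4 and PEO1/OlaR ovarian cancer cells, 600 per well, exposed 96 h at 37C to a dilution series. Viability read by CellTiter-Glo luminescence, normalized to DMSO and empty wells; activity summarized as Z-AUC.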
# [5] = Primary qHTS for inhibitors of nuclear receptor binding SET domain protein 2 (NSD2) in an isogenic RCH-ACV NSD2 p.E1099K mutant (9B) (AID 1645876); conditions: RCH-ACV (leukaemia line) NSD2 E1099K (9B) viability, CellTiter-Glo, 72 h; series mostly up to 44.9 µM; also: nearly all actives have a fitted effect of over 70% in size; also: potency is read from the fitted curve at half-maximal effect
# [6] = target: Rap guanine nucleotide exchange factor 3 (Homo sapiens) (UniProt O95398); assay: Confirmatory qHTS for antagonist of cAMP-regulated guanine nucleotide exchange factor 3 (EPAC1) (AID 1645880); conditions: EPAC1 Rap1B-BODIPY-GDP exchange, fluorescence; series mostly up to 115 µM; also: nearly all actives have a fitted effect of over 55% in size; also: potency is read from the fitted curve at half-maximal effect
# How it was run: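 Released BODIPY-GDP fluoresces less than Rap1-bound BODIPY-GDP; the signal is followed at 480/540 nm at 5-min intervals over 30 min, after 5 min at room temperature. Reactions contain 100 nM EPAC1, 250 nM RAP1B-BODIPY-GDP and 50 uM GDP; results are normalized to ATA and DMSO.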
# [7] = target: Rap guanine nucleotide exchange factor 3 (Homo sapiens) (UniProt O95398); assay: Confirmatory qHTS for agonist of cAMP-regulated guanine nucleotide exchange factor 3 (EPAC1) (AID 1645881); conditions: EPAC1 Rap1B BODIPY-GDP exchange fluorescence; series mostly up to 154 µM;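 also: EPAC1 catalysed release of BODIPY-GDP from Rap1B seen as fluorescence loss; nearly all actives have a fitted effect of over 75% in size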
# [8] = target: Rap guanine nucleotide exchange factor 4 (Homo sapiens) (UniProt Q8WZA2); assay: Confirmatory qHTS for agonist of cAMP-regulated guanine nucleotide exchange factor 4 (EPAC2) (AID 1645884); conditions: EPAC2 GEF activity, Rap1B-BODIPY-GDP fluorescence; series mostly up to 154 µM;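 also: nucleotide exchange releases bodipy-GDP from Rap1 and this lowers its fluorescence; nearly all actives have a fitted effect of over 65% in size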; also: potency is read from the fitted curve at half-maximal effect
# [9] = target: Rap guanine nucleotide exchange factor 4 (Homo sapiens) (UniProt Q8WZA2); assay: Confirmatory qHTS for antagonist of cAMP-regulated guanine nucleotide exchange factor 4 (EPAC2) (AID 1645885); conditions: EPAC2 Rap1B-BODIPY-GDP exchange fluorescence, biochemical; series mostly up to 12.7 µM; also: nearly all actives have a fitted effect of over 25% in size; also: potency is read from the fitted curve at half-maximal effect
# [10] = measured here: PEO1 parental Z-AUC
# Rap guanine nucleotide exchange factor 3 (Homo sapiens), sequence (O95398 whole entry, looked up): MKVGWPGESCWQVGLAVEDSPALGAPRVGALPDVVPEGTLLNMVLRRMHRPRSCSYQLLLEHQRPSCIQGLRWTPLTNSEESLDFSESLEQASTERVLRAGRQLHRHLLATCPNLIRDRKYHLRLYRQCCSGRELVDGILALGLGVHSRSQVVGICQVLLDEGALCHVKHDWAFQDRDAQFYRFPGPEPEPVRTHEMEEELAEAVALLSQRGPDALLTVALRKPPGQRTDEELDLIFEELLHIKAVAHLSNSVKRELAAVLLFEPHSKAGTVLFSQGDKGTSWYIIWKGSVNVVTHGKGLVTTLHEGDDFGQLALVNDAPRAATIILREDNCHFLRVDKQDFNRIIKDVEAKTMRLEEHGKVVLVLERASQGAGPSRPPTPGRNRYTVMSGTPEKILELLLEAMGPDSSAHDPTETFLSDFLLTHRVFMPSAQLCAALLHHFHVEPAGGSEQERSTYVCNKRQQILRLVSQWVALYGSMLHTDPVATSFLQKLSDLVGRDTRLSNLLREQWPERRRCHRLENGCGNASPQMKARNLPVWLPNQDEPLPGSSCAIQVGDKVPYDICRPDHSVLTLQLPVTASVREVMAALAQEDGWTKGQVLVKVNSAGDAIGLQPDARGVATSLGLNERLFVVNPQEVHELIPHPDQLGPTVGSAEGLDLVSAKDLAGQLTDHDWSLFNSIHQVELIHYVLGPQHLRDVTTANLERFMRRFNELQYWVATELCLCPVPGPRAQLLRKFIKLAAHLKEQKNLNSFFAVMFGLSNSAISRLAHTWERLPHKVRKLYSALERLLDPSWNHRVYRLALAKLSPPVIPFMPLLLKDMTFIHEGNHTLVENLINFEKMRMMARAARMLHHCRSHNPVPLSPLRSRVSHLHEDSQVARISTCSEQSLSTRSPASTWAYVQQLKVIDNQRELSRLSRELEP
# Rap guanine nucleotide exchange factor 4 (Homo sapiens), sequence (Q8WZA2 whole entry, looked up): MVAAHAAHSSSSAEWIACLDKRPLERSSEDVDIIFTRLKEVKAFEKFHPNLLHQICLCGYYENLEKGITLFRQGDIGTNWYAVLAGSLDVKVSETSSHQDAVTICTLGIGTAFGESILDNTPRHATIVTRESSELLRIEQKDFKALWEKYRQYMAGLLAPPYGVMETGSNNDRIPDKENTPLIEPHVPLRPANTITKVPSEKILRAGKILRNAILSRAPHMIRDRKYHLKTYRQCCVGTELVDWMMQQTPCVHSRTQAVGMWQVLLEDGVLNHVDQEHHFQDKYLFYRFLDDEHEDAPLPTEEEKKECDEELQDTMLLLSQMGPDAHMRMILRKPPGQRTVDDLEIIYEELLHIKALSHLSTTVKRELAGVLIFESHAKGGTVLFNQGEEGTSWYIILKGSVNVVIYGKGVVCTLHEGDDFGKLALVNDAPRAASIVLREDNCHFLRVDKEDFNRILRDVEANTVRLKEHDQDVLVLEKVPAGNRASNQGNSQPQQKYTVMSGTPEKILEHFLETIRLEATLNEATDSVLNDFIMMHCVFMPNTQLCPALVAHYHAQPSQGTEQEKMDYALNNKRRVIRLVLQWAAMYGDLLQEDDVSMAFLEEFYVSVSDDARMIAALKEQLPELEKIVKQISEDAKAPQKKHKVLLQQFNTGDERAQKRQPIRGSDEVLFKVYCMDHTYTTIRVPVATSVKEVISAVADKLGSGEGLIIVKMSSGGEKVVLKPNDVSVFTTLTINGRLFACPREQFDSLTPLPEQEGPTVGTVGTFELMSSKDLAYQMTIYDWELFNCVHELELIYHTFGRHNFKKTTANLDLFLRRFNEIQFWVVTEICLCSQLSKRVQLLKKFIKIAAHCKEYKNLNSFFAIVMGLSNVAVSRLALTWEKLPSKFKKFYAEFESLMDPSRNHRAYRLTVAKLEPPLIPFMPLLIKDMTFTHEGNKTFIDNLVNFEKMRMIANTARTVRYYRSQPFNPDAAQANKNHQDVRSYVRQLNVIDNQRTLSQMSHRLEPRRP
# Phospholipid hydroperoxide glutathione peroxidase GPX4 (Homo sapiens), sequence (P36969 whole entry, looked up): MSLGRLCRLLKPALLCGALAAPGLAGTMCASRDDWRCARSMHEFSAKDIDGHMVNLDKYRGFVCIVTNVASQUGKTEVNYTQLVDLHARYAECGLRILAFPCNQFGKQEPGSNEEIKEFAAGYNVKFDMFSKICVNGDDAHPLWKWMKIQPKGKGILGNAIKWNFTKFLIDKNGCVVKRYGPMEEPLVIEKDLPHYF
# Glutathione peroxidase 1 (Homo sapiens), sequence (P07203 whole entry, looked up): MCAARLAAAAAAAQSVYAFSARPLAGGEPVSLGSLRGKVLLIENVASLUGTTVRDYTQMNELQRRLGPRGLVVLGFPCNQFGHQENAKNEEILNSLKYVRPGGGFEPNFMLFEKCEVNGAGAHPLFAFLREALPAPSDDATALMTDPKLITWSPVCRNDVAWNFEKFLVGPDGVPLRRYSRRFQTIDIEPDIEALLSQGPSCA
smiles,measurement,setting,value
COC(=O)N[C@H](C(=O)N1CCC[C@H]1c1ncc(-c2ccc(-c3ccc(-c4cnc([C@@H]5CCCN5C(=O)[C@@H](NC(=O)OC)C(C)C)[nH]4)cc3)cc2)[nH]1)C(C)C,Potency,[1],20.9 µM (active)
same,Potency,[2],16.1 µM (active)
same,Potency,[3],18 µM (active) and 20 µM (active)
same,Z-AUC,[4],-0.519 (inactive)
same,Z-AUC,[4]; [10],-0.789
same,Z-AUC,[4]; measured here: PEO4 Z-AUC,-0.801
CCCCCc1ccc(/C=C/[C@H](O)[C@@H](CO)NC)cc1,Potency,[5],23.1 µM (active)
same,Potency,[2],inactive
CC1COc2ccccc2N1S(=O)(=O)c1cc(Cl)ccc1Cl (stereo not given),Potency,[6],inactive
same,Potency,[7],inactive
Cc1cc(O[C@@H](CCC(F)(F)F)c2ccc(C(=O)NCCC(=O)O)cc2)cc(C)c1-c1ccc(C(C)(C)C)cc1,Potency,[1],inactive
same,Potency,[2],inactive
same,Z-AUC,[4],0.000666 (inactive)
same,Z-AUC,[4]; [10],0.0877
same,Z-AUC,[4]; measured here: PEO4 Z-AUC,-0.261
CN(C)c1ccc(/C=C/c2c(Cl)cnc3ccccc23)cc1,Potency,[6],inactive
same,Potency,[7],inactive
CC1=C(c2ccc(O)cc2)[C@H](c2ccc(OCCN3CCCCC3)cc2)Oc2cc(O)ccc21,Potency,[5],inactive
same,Potency,[2],inactive
same,Potency,[3],inactive
CCc1ccccc1NC(=O)c1oc(=O)c2ccccc2c1-c1ccccc1,Potency,[6],inactive
same,Potency,[7],inactive
same,Potency,[8],inactive
same,Potency,[9],inactive
C#C[C@]1(OC(C)=O)CCC2C3CCC4=CC(=O)CC[C@@H]4C3CC[C@@]21C (stereo not given in full),Potency,[6],inactive
same,Potency,[7],inactive
same,Potency,[8],inactive
same,Potency,[9],39.3 µM (active)
C/C(CC(=O)Nc1ccc2ccccc2c1)=N\NC(=O)c1cnccn1,Potency,[6],inactive
same,Potency,[7],inactive
same,Potency,[8],inactive
same,Potency,[9],inactive
COc1ccc(S(=O)(=O)Nc2cccc(F)c2)cc1C,Potency,[6],inactive
same,Potency,[7],inactive
same,activation,[8],"1.76% [at 17.1 µM, percent relative to cAMP agonist control] (inactive)"
same,Potency,[9],inactive
COc1ccc(CNC(=O)[C@@H]2CC=C[C@@H]3CCN(Cc4ccccc4)C(=O)[C@@H]32)cc1,Potency,[6],inactive
same,Potency,[7],inactive
same,Potency,[8],inactive
same,Potency,[9],inactive
O=C(C[n+]1cccc2cc(Cl)ccc21)c1ccc(Br)cc1,Potency,[6],inactive
same,Potency,[7],inactive
same,Potency,[8],inactive
same,Potency,[9],inactive
CC(=O)c1ccc(NC(=O)CC2Nc3cccc4cccc(c34)NC2=O)cc1 (stereo not given),Potency,[6],75.7 µM (active)
same,Potency,[7],inactive
same,Potency,[8],inactive
same,Potency,[9],inactive
NNc1nc2c(Cl)c(Cl)ccc2s1,Potency,[6],inactive
same,Potency,[7],inactive
same,activation,[8],"7.89% [at 17.1 µM, percent relative to cAMP agonist control] (inactive)"
same,Potency,[9],inactive
CC[C@H]1c2[nH]c3ccc(C(C)C)cc3c2[C@@H]2CCN3C(=O)CCC[C@H]1[C@H]23,Potency,[6],inactive
same,Potency,[7],inactive
same,Potency,[8],inactive
same,Potency,[9],inactive
CC1Sc2ccc(C(=O)OCc3ccccc3Cl)cc2NC1=O (stereo not given),Potency,[6],inactive
same,Potency,[7],inactive
same,Potency,[8],inactive
same,Potency,[9],inactive
c1ccc2c(N3CCCCCC3)nc(CN3CCCCC3c3nccs3)nc2c1 (stereo not given),Potency,[6],inactive
same,Potency,[7],inactive
same,Potency,[8],inactive
same,Potency,[9],13.9 µM (active)
COc1cc(/C=N/NC(=O)c2ccccn2)ccc1OC(=O)c1ccc(Br)cc1,Potency,[6],inactive
same,Potency,[7],inactive
same,Potency,[8],inactive
same,Potency,[9],inactive
COc1cc(C(=O)N(Cc2cc3ccc(C)cc3nc2N(C)C)C2CC2)cc(OC)c1OC,Potency,[6],inactive
same,Potency,[7],inactive
same,Potency,[8],inactive
same,Potency,[9],17.5 µM (active)
Nc1ccn(C2C=CC(CO)O2)c(=O)n1 (stereo not given),Potency,[6],inactive
same,Potency,[7],inactive
same,Potency,[8],inactive
same,Potency,[9],inactive
CC(C)N(C(=O)Nc1ccc2nsnc2c1)C(C)C,Potency,[6],22.4 µM (active)
same,Potency,[7],inactive
same,activation,[8],"2.55% [at 17.1 µM, percent relative to cAMP agonist control] (inactive)"
same,Potency,[9],inactive
COc1cccc(C(=O)N(Cc2cc3ccc(C)cc3nc2N(C)C)C2CC2)c1OC,Potency,[6],inactive
same,Potency,[7],inactive
same,Potency,[8],inactive
same,Potency,[9],17.5 µM (active)
COC(=O)c1cc(CNC(=O)c2ccccn2)cc(NC(=O)c2ccccc2OC)c1,Potency,[6],inactive
same,Potency,[7],inactive
same,Potency,[8],inactive
same,Potency,[9],inactive
CC(=O)NC(c1ccc2ccccc2c1)c1ccc2cccnc2c1O (stereo not given),Potency,[6],inactive
same,Potency,[7],inactive
same,Potency,[8],inactive
same,Potency,[9],10.7 µM (active)
CCC(C(=O)Nc1cc(OC)ccc1OC)n1nc(-c2ccccc2)c2c(c1=O)CCCC2 (stereo not given),Potency,[6],inactive
same,Potency,[7],inactive
same,Potency,[8],inactive
same,Potency,[9],inactive
CCOC(=O)[C@H](CCc1ccccc1)N[C@@H](C)C(=O)N1[C@@H](C(=O)O)C[C@@H]2CCC[C@@H]21,Potency,[6],inactive
same,Potency,[7],inactive
same,Potency,[8],inactive
same,Potency,[9],inactive
COc1cc(/C=N/NC(=O)c2ccccc2)ccc1O,Potency,[6],inactive
same,Potency,[7],inactive
same,Potency,[8],inactive
same,Potency,[9],inactive
N#Cc1cc(NC(=O)c2ccc(Cl)cc2)ccc1Sc1ccccc1,Potency,[6],inactive
same,Potency,[7],inactive
same,Potency,[8],inactive
same,Potency,[9],inactive
CCC1CCCCN1CCCNC(=O)CCC(=O)N1CC(C)Oc2ccccc21 (stereo not given),Potency,[6],inactive
same,Potency,[7],inactive
same,Potency,[8],inactive
same,Potency,[9],inactive
COC(=O)c1cn(C(=O)c2ccc(OC)cc2)c2ccccc12,Potency,[6],inactive
same,Potency,[7],inactive
same,Potency,[8],31.6 µM (active)
same,Potency,[9],inactive
CCOc1ccc(/C(C)=N/NC(=O)C(OC)c2ccccc2)cc1 (stereo not given),Potency,[6],inactive
same,Potency,[7],inactive
same,Potency,[8],inactive
same,Potency,[9],inactive
CC(C)CC1C(=O)N(Cc2cn(CCC3OCCCO3)nn2)CCS(=O)(=O)N1Cc1ccc(-c2ccc(F)cc2)cc1 (stereo not given),Potency,[6],inactive
same,Potency,[7],inactive
same,Potency,[8],inactive
same,Potency,[9],inactive
CN(C)c1ccc(/C=C/c2ccnc3ccc4ccccc4c23)cc1,Potency,[6],49.8 µM (active)
same,Potency,[7],inactive
same,Potency,[8],inactive
same,Potency,[9],55.5 µM (active)
COc1cccc(-c2nc3cc(SC)ccc3cc2CN(C(=O)c2csc(C)n2)C2CC2)c1,Potency,[6],inactive
same,Potency,[7],inactive
same,Potency,[8],inactive
same,Potency,[9],11.1 µM (active)
COc1cccc(-c2nc3cc(SC)ccc3cc2CN(C(=O)c2sccc2C)C2CC2)c1,Potency,[6],inactive
same,Potency,[7],inactive
same,Potency,[8],inactive
same,Potency,[9],31.2 µM (active)
COc1cc2cc(CNc3ccc(C)cc3)c(=O)n(CC(=O)Nc3ccc(F)cc3F)c2cc1OC,Potency,[6],inactive
same,Potency,[7],inactive
same,Potency,[8],inactive
same,Potency,[9],inactive
COC(=O)C(Cc1ccc(O)cc1)NC(=O)CCc1nc2ccccc2s1 (stereo not given),Potency,[6],inactive
same,Potency,[7],inactive
same,Potency,[8],inactive
same,Potency,[9],inactive
COc1ccc(C(C[N+](=O)[O-])c2c(C)cc3ccccn23)c(OC)c1 (stereo not given),Potency,[6],inactive
same,Potency,[7],inactive
same,activation,[8],"7.09% [at 17.1 µM, percent relative to cAMP agonist control] (inactive)"
same,Potency,[9],inactive
CCOC(=O)N1CCC(N2CCOc3ccc(CN4CCC(O)(c5cccnc5)CC4)cc3C2)CC1,Potency,[6],inactive
same,Potency,[7],inactive
same,Potency,[8],inactive
same,Potency,[9],inactive
Cn1cccc1-c1cc(C(=O)N/N=C/c2ccc(F)cc2)[nH]n1,Potency,[6],inactive
same,Potency,[7],inactive
same,activation,[8],"-2.5% [at 17.1 µM, percent relative to cAMP agonist control] (inactive)"
same,Potency,[9],inactive
CCOC(=O)c1[nH]c(C)c(C(=O)NC(C)(C)C)c1C,Potency,[6],inactive
same,Potency,[7],inactive
same,Potency,[8],inactive
same,Potency,[9],inactive
